# Measured values taken from PubChem BioAssay (Tox21).
# Where “and” joins values, the source holds several entries; their conditions need not be identical. Equal values may be shown once. Inconclusive results are not listed. Where a call stands in place of a potency, no number is given. Some structures have more than one record in an assay (separate samples or runs), and their calls can disagree. Calls of active or inactive are those of the source. Unless noted, the call rests on the fitted dose curve; in most records, active means well fitted curve in the direction sought with a large enough effect in the repeat runs; inconclusive means weak or mixed curves; inactive means no such curve, though single readings can be large; an effect the other way counts as inactive or inconclusive.
# How the values were obtained:
# [1] = qHTS assay to identify small molecule antagonists of the sonic hedgehog signaling (Shh) pathway (AID 1259369; calls by dose curve; further: nearly all actives have a fitted effect of over 45% in size; further: potency means the concentration at half of the fitted maximal effect)
# Summary of the method: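 Antagonist mode: compound added to 3T3 Gli1-Luc cells followed by conditioned-medium stimulation, 24 h at 37 C, 5% CO2. Inhibition taken as loss of Gli1-driven luciferase luminescence.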
# [2] = qHTS assay to identify small molecule agonists of the androgen receptor (AR) signaling pathway in the presence of an antagonist - cell viability counter screen (AID 1259379); further: nearly all actives have a fitted effect of over 25% in size; further: potency means the concentration at half of the fitted maximal effect
# Summary of the method: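 Cytotoxicity counter-screen run in the same wells as the nilutamide-challenged (3.0 µM final) AR agonist assay in MDA-kb2 cells. Compounds tested at 15 concentrations for 16 h, 37 °C without CO2; CellTiter-Fluor fluorescence read.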
# [3] = qHTS assay to identify small molecule agonists of the estrogen receptor beta (ER-beta) signaling pathway - cell viability counter screen (AID 1259380); further: nearly all actives have a fitted effect of over 30% in size; further: potency means the concentration at half of the fitted maximal effect
# Summary of the method: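 Cell viability counter screen: CellTiter-Glo luminescence (30 min, room temperature) measured in the same wells as the beta-lactamase readout, after 16 hr compound exposure at 37C of ER-beta-bla HEK293T cells in 2% charcoal-stripped FBS medium.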
# [4] = qHTS assay to identify small molecule antagonists of the estrogen receptor beta (ER-beta) signaling pathway - cell viability counter screen (AID 1259382); further: nearly all actives have a fitted effect of over 55% in size; further: potency means the concentration at half of the fitted maximal effect
# Summary of the method: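 Cytotoxicity was measured in the same wells by CellTiter-Glo luminescence after 30 min at room temperature. Cells were ER-beta-bla HEK293T in charcoal-stripped serum, given compound together with 1 nM E2 and incubated 16 h at 37C.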
# [5] = target: Estrogen receptor (Homo sapiens) (UniProt P03372); assay: qHTS assay to identify small molecule agonists of the estrogen receptor alpha (ER-alpha) signaling pathway in the presence of an antagonist (AID 1259383; calls by dose curve; further: nearly all actives have a fitted effect of over 15% in size; further: potency means the concentration at half of the fitted maximal effect; on activation: top concentration of the series differs between compounds)
# Chain of Estrogen receptor (Homo sapiens) (P03372 whole entry, looked up): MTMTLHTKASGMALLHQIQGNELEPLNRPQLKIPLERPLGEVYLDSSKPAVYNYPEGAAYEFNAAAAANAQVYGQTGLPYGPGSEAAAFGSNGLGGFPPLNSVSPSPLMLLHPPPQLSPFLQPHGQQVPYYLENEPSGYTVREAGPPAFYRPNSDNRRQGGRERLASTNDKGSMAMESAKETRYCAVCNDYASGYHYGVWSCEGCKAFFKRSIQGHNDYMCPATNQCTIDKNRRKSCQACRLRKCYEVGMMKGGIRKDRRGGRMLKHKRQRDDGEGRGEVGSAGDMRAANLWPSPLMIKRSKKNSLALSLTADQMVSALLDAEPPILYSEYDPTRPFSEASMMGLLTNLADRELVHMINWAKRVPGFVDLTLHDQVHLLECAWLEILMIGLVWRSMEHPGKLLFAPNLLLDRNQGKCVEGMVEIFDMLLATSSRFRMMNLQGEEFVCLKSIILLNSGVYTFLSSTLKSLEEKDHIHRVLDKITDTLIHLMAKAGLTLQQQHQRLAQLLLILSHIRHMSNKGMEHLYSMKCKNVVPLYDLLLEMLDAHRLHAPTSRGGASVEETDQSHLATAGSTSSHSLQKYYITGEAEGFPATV
# Summary of the method: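 Agonist-mode confirmation run in the presence of 10.0nM (final) ICI-182,780 antagonist. The reporter was ERE-driven luciferase in VM7Luc4E2 cells, grown in charcoal-stripped serum. Cells were exposed to 15-concentration compound series for 22hr, then ONE-Glo luminescence was read.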
# [6] = qHTS assay to identify small molecule agonists or antagonists of the thyroid stimulating hormone receptor (TSHR) signaling pathway - wild type cell line counter screen (AID 1259384; calls by dose curve)
# Summary of the method: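 Wild-type HEK293 cells were plated 18 h at 37 C/5% CO2, pin-dosed with compound plus Ro20-1724 medium, held 30 min at room temperature, then given cAMP-d2 and anti-cAMP-cryptate; fluorescence was read after 1 h. Fifteen concentrations, triplicate.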
# [7] = qHTS assay to identify small molecule agonists of the estrogen receptor alpha (ER-alpha) signaling pathway in the presence of an antagonist - cell viability counter screen (AID 1259386); further: nearly all actives have a fitted effect of over 30% in size; further: potency means the concentration at half of the fitted maximal effect
# Summary of the method: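 Compounds tested at 15 concentrations for 22 h at 37C alongside 10.0nM (final) ICI-182,780 antagonist, in VM7Luc4E2 cells grown in phenol red-free, charcoal-stripped medium. Viability read by CellTiter-Fluor fluorescence after 1 h reagent incubation.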
# [8] = target: Progesterone receptor (Homo sapiens) (UniProt P06401); assay: qHTS assay to identify small molecule agonists of the progesterone receptor (PR) signaling pathway (AID 1346784; calls by dose curve; further: nearly all actives have a fitted effect of over 30% in size)
# Chain of Progesterone receptor (Homo sapiens) (P06401 whole entry, looked up): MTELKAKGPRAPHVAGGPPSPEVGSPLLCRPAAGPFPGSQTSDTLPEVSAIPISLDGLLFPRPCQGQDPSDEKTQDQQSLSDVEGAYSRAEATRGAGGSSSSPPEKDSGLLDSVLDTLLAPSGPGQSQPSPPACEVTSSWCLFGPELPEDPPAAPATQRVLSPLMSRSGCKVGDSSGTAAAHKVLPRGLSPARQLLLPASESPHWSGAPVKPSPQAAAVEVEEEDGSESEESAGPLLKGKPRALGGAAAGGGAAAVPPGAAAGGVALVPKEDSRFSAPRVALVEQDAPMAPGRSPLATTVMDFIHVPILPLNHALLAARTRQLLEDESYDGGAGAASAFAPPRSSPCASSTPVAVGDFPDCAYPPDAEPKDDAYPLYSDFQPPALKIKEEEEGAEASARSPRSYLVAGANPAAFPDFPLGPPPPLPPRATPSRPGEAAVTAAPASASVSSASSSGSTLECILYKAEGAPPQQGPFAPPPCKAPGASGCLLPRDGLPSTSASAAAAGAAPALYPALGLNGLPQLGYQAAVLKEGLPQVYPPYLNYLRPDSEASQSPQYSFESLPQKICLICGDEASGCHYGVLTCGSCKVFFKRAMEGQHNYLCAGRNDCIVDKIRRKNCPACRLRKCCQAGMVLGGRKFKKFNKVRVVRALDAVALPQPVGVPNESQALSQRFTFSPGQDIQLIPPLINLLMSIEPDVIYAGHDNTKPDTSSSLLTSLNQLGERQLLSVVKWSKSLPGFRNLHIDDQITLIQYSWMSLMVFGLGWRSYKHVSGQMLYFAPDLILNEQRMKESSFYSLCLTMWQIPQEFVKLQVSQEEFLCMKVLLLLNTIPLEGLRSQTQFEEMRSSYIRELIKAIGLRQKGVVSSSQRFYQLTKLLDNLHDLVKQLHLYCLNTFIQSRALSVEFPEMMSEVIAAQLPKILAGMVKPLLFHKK
# Summary of the method: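 Agonist qHTS: compounds pinned onto 3,000 PR-UAS-bla HEK 293T cells per well in charcoal-stripped serum medium, 16hr at 37C, then beta-lactamase activity measured by LiveBLAzer FRET fluorescence after 2 hours at room temperature.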
# [9] = target: Progesterone receptor (Homo sapiens) (UniProt P06401); assay: qHTS assay to identify small molecule antagonists of the progesterone receptor (PR) signaling pathway (AID 1346795; active means well fitted inhibition curve with a large enough effect in the signal ratio in the repeat runs, not every such curve was filed as active; the % refers to the signal ratio; further: potency means the concentration at half of the fitted maximal effect)
# Summary of the method: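 Antagonist mode with agonist R5020 at 1 nM final and 16 hr incubation at 37C. Reporter was beta-lactamase driven by UAS in HEK293T (PR-UAS-bla), 2% charcoal-stripped serum; signal from LiveBLAzer FRET substrate, 2 hr at room temperature.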
# [10] = qHTS assay to identify small molecule antagonists of the progesterone receptor (PR) signaling pathway - cell viability counter screen (AID 1346798); further: nearly all actives have a fitted effect of over 50% in size; further: potency means the concentration at half of the fitted maximal effect
# Summary of the method: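 Cytotoxicity read as CellTiter-Glo luminescence (30 min, room temperature) in the same wells as the beta-lactamase readout. HEK293T PR-UAS-bla cells in charcoal-stripped 2% FBS received compound and R5020, then 16 h at 37C, 5% CO2.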
# [11] = qHTS assay to identify small molecule agonists of the progesterone receptor (PR) signaling pathway - cell viability counter screen (AID 1346799; calls by dose curve; further: nearly all actives have a fitted effect of over 45% in size; further: potency means the concentration at half of the fitted maximal effect)
# Summary of the method: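 Cytotoxicity measured by CellTiter-Glo luminescence (30 min, RT) in the same wells as the PR beta-lactamase agonist read. Those HEK293T cells had 16 h compound treatment at 37 C in 2% charcoal-stripped FBS medium.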
# [12] = qHTS assay to identify small molecule antagonists of the TGF-beta/Smad signaling pathway - cell viability counter screen (AID 1346824); further: nearly all actives have a fitted effect of over 50% in size; further: potency means the concentration at half of the fitted maximal effect
# Summary of the method: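 SBE-bla HEK 293T cells were plated overnight at 37 C, then given compounds in DMSO plus TGF-beta1 (added as 0.25 ng/mL solution) for 5 hr. After the bla read, CellTiter-Glo was added to the same wells and luminescence read after 30 min at room temperature.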
# [13] = qHTS assay to identify small molecule agonists of the TGF-beta/Smad signaling pathway - cell viability counter screen (AID 1346829); further: nearly all actives have a fitted effect of over 45% in size; further: potency means the concentration at half of the fitted maximal effect
# Summary of the method: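 SBE-bla HEK 293T cells plated overnight, compound exposure 5 hr at 37 C. Viability read in the same wells by CellTiter-Glo luminescence after 30 min at room temperature, following the beta-lactamase read.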
# [14] = qHTS assay to identify small molecule agonists of the TGF-beta/Smad signaling pathway (AID 1346859; active means well fitted activation curve with a large enough effect in the signal ratio in the repeat runs, not every such curve was filed as active; the % refers to the signal ratio; further: series mostly up to about 77 µM)
# Summary of the method: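 Fluorescence (ex 405 nm; em 460 and 530 nm) was read 2 h after LiveBLAzer FRET substrate at RT. The preceding compound treatment of overnight-plated SBE-bla HEK293T cells lasted 5 h at 37 C.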
# [15] = target: Thyrotropin-releasing hormone receptor (Homo sapiens) (UniProt P34981); assay: qHTS assay to identify small molecule antagonists of the thyrotropin-releasing hormone receptor (TRHR) signaling pathway (AID 1346877; active means well fitted inhibition curve with a large enough effect in the repeat runs, not every such curve was filed as active; further: series mostly up to about 51 µM)
# Chain of Thyrotropin-releasing hormone receptor (Homo sapiens) (P34981 whole entry, looked up): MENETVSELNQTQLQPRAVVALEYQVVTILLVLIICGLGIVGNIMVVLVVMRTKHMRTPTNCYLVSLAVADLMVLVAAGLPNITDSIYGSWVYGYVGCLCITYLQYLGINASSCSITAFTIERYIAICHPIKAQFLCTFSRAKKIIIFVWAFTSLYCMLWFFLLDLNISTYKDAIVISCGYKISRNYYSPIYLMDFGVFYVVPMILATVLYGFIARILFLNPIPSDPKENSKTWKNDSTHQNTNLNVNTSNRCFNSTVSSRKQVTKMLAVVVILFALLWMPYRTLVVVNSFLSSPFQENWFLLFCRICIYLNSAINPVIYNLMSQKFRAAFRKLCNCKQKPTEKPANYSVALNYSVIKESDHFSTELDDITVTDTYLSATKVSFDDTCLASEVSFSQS
# Summary of the method: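 Antagonist mode: after a 5 min room-temperature compound exposure, cells were stimulated with 1 nM (final) TRH. Dye-loaded TRHR-HEK293 cells were used, and calcium-dependent fluorescence was followed for 3 min, with 15-point titrations run in triplicate.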
# [16] = target: Thyrotropin-releasing hormone receptor (Homo sapiens) (UniProt P34981); assay: qHTS assay to identify small molecule agonists of the thyrotropin-releasing hormone receptor (TRHR) signaling pathway (AID 1346891; calls by dose curve; further: series mostly up to about 58 µM)
# Summary of the method: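 Agonist-mode intracellular calcium readout: kinetic fluorescence over 3 min at 1 s intervals after compound addition to TRHR-HEK293 cells (18 h seeded, 2 h dye-loaded at 37 C). Fifteen concentrations, triplicates.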
# [17] = target: Estrogen receptor beta (Homo sapiens) (UniProt Q92731); assay: qHTS assay to identify small molecule antagonists of the estrogen receptor beta (ER-beta) signaling pathway (AID 1259378; active means well fitted inhibition curve with a large enough effect in the signal ratio in the repeat runs, not every such curve was filed as active; the % refers to the signal ratio; further: potency means the concentration at half of the fitted maximal effect)
# Chain of Estrogen receptor beta (Homo sapiens) (Q92731 whole entry, looked up): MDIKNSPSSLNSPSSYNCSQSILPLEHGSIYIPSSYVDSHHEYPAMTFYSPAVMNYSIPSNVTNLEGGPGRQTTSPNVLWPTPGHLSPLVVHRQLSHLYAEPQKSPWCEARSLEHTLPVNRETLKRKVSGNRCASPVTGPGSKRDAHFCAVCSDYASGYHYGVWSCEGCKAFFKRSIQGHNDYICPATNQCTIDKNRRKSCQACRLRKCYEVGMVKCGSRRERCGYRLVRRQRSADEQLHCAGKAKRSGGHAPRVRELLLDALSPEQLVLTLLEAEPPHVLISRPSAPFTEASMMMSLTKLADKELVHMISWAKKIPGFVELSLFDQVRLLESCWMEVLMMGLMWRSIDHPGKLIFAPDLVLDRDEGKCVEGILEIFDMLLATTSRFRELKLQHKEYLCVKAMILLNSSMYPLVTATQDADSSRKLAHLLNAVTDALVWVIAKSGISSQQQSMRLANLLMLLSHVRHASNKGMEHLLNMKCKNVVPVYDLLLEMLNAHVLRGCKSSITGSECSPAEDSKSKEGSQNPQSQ
# Summary of the method: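 ER-beta-UAS-bla HEK293T (GripTite) cells in 2% charcoal-stripped FBS medium were preincubated 6 hr at 37C, dosed with compound, then stimulated with 1 nM E2 (final) for 16 hr; beta-lactamase reporter read by B/G FRET fluorescence after 2 hr substrate loading.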
# [18] = target: Thyrotropin receptor (Homo sapiens) (UniProt P16473); assay: qHTS assay to identify small molecule antagonists of the thyroid stimulating hormone receptor (TSHR) signaling pathway (AID 1259385; calls by dose curve; further: nearly all actives have a fitted effect of over 20% in size; further: potency means the concentration at half of the fitted maximal effect)
# Chain of Thyrotropin receptor (Homo sapiens) (P16473 whole entry, looked up): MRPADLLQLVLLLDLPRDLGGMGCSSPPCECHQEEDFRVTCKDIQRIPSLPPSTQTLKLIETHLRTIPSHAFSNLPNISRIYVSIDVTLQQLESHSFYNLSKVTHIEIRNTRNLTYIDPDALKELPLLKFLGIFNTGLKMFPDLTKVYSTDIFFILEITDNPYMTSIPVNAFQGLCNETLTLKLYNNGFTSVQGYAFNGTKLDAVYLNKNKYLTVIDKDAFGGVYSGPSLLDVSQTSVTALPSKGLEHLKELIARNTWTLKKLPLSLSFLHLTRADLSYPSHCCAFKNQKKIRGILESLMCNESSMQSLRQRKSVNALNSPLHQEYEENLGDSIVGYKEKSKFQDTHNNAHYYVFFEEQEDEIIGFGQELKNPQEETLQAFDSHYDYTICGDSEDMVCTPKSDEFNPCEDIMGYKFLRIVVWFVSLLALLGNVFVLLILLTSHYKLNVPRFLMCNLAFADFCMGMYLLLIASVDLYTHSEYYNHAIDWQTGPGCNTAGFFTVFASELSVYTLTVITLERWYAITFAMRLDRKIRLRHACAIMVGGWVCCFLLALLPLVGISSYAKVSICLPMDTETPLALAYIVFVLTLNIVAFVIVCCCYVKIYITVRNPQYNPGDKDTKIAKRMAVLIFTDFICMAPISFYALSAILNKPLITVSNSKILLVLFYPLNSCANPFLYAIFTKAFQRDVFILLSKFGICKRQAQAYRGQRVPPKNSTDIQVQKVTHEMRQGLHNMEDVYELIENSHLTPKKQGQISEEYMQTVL
# Summary of the method: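 TSHR-HEK293 cells were plated and held 18 h at 37C/5% CO2, then given compound plus Ro20-1724 and stimulated with TSH at 1.5 ng/mL final. After 30 min at room temperature, cAMP was detected with cAMP-d2/anti-cAMP-cryptate (1 h) by fluorescence.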
# [19] = target: Androgen receptor (Homo sapiens) (UniProt P10275); assay: qHTS assay to identify small molecule agonists of the androgen receptor (AR) signaling pathway in the presence of an antagonist (AID 1259381; calls by dose curve; further: nearly all actives have a fitted effect of over 15% in size)
# Chain of Androgen receptor (Homo sapiens) (P10275 whole entry, looked up): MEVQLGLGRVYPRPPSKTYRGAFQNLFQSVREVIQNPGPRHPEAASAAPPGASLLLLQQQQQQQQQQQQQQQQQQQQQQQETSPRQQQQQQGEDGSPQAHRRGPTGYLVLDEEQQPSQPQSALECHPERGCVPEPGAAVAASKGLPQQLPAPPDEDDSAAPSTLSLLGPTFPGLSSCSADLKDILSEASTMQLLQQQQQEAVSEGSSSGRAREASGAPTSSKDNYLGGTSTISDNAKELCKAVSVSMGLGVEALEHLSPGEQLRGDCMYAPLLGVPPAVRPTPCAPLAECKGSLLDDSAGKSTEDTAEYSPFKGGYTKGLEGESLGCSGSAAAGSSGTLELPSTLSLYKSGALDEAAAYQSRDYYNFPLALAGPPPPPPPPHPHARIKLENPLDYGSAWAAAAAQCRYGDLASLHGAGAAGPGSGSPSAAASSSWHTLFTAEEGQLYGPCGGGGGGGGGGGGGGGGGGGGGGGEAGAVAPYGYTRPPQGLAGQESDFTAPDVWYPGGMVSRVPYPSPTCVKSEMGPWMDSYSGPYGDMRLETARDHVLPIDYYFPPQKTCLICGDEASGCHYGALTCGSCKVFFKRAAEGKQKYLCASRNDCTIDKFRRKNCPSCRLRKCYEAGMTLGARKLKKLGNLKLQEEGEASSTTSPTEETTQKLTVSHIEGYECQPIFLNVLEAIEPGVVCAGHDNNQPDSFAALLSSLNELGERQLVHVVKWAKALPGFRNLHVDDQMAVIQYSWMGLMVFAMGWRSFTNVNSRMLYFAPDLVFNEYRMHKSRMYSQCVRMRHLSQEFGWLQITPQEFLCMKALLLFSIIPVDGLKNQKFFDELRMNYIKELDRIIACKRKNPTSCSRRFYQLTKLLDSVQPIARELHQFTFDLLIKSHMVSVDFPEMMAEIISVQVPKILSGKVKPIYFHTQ
# Summary of the method: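 Agonist-mode confirmation run against 3.0 uM final nilutamide: compounds titrated at 15 concentrations onto MDA-kb2 MMTV-luciferase reporter cells. Luminescence measured with ONE-Glo following 16 hr incubation, 37C, 0% CO2.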
SMILES,Potency [1],Potency [2],Potency [3],Potency [4],Potency [5],Potency [6],Potency [7],Potency [8],Potency [9],Potency [10],Potency [11],Potency [12],Potency [13],outcome [14],Potency [15],Potency [16],Potency [17],Potency [18],Potency [19]
CC(=O)CC(=O)Nc1ccc2[nH]c(=O)[nH]c2c1,inactive,inactive,inactive,inactive,inactive,inactive,inactive,inactive,inactive,inactive,inactive,inactive,inactive,inactive,inactive,inactive,–,–,–
O=C(OCc1ccccc1)c1ccc(O)cc1,43.3 µM (active) and inactive,inactive,inactive,inactive,30.6 µM (active) and 29.8 µM (active),inactive,inactive,inactive,34.4 µM (active) and 26.6 µM (active),inactive,inactive,inactive,inactive,inactive,inactive,–,19.3 µM (active),–,–
CCc1cc(C(C)(C)C)c(O)c(C(C)(C)C)c1,inactive,inactive,inactive,inactive,–,inactive,inactive,inactive,inactive,inactive,inactive,inactive,inactive,inactive,inactive,inactive,–,inactive,–
CCCCCCCCCCCCCC[P+](CCCC)(CCCC)CCCC,24.2 nM (active) and 61.1 nM (active),19.2 µM (active) and 15.4 µM (active),17.1 µM (active) and 27.3 µM (active),19.2 µM (active) and 24.3 µM (active),inactive,inactive,12.1 µM (active) and 17.2 µM (active),–,–,30.5 µM (active) and 54.5 µM (active),30.5 µM (active),10.9 µM (active) and 27.5 µM (active),54.9 µM (active),–,inactive,inactive,–,54.2 µM (active) and 48.6 µM (active),inactive
CC(=O)CC(C)=O,inactive,inactive,inactive,inactive,inactive,inactive,inactive,inactive,–,inactive,inactive,inactive,inactive,inactive,inactive,–,–,inactive,–
c1ccc2c(c1)-c1cccc3c1c-2cc1ccccc13,inactive and 545 nM (active),inactive,inactive,inactive,inactive,inactive,inactive,–,–,inactive,inactive,inactive,inactive,–,–,–,–,inactive,–
CCCCCCCCCCCCc1ccccc1O,67.7 µM (active) and 34.4 µM (active),61.1 µM (active),30.2 µM (active) and 27.3 µM (active),47.9 µM (active) and 43.3 µM (active),–,–,68.6 µM (active),–,–,38.6 µM (active),53.8 µM (active) and 30.6 µM (active),54.2 µM (active) and 54.9 µM (active),49 µM (active),inactive,inactive,inactive,1.35 µM (active),–,inactive
